Bioassay records deposited in PubChem BioAssay by several laboratories.
The list is not random: actives were taken first. Their share in the collection is about 4%.
Mtb UGM inh: inhibitors of M. tuberculosis UDP-galactopyranose mutase; hit rate 0.06% among 320,000; purified UGM, fluorescence polarization probe displacement; AID 504406; inhibition, % at 10 µM; P9WIQ1; in the data active = inhibition above about 10%, passing the limit was not always enough
Mtb betalactam: beta-lactam sensitization of Mtb H37Rv | inhibition, % at 25 µM | hit rate 0.27% among 330,000 | M. tuberculosis H37Rv growth with meropenem, percent inhibition; call rule not given here;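 also: growth measured after seven days incubation then overnight dye step; 0% = bacteria only wells and 100% = bacteria with antibiotic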
RecA intein inh: Mtb RecA intein splicing inhibition; inhibition, % (no concentration beside the values); AID 2221; hit rate 0.75% among 290,000; cell-free RecA intein splicing, fluorescence; in the data active = inhibition above about 30%;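 also: 0% = vehicle wells and 100% = reference inhibitor control wells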
Target sequence (P9WHJ3 whole entry, looked up): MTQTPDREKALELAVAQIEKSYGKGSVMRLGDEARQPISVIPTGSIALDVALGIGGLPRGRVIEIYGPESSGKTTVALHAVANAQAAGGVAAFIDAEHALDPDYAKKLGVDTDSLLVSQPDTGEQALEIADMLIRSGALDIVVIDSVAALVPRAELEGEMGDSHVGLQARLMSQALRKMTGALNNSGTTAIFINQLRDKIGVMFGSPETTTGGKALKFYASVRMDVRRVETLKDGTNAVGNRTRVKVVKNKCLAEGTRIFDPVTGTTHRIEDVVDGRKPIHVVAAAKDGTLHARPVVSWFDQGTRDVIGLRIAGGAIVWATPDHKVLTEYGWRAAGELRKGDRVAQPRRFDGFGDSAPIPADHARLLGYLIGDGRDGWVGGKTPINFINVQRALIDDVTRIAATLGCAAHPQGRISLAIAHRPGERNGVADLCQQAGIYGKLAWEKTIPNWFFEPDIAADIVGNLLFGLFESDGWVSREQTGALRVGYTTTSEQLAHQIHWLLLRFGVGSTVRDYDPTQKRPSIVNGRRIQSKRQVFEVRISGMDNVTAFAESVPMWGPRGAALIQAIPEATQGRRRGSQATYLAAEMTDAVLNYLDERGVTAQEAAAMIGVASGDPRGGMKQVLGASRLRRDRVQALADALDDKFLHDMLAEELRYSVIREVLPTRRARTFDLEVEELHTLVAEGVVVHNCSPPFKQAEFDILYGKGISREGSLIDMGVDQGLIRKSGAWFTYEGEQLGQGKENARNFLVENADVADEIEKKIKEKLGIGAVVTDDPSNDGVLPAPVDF
Rv3671c protease: inhibitors of M. tuberculosis serine protease Rv3671c; P9WHR9; inhibition, % at 5.96 µM; hit rate 0.048% among 320,000; in the data active = inhibition above about 38%;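 also: extracellular domain of Rv3671c used as enzyme; 0% = enzyme with DMSO and 100% = no enzyme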
GDH-TPI counter-1: counter-screen for M. tuberculosis FBA inhibitors: GDH-TPI coupled enzymes | hit rate 1.2% among 360,000 | inhibition, % at 4.8 µM | GDH-TPI coupled enzyme counterscreen, NADH absorbance | AID 588335; in the data active = inhibition above about 30%;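 also: 0% = DMSO wells and 100% = wells lacking the enzyme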
Mtb FBA inh: inhibits M. tuberculosis FBA enzyme; hit rate 2.3% among 360,000; inhibition, % at 1 µM; purified M. tuberculosis FBA, fluorescence read-out; AID 588726;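 also: 0% = vehicle and 100% = reference inhibitor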
Mtb FBA confirm: confirmation of M. tuberculosis fructose-bisphosphate aldolase inhibitors. shares compounds with Mtb FBA inh. purified M. tuberculosis FBA, fluorescence read-out. inhibition, % at 1 µM. hit rate 78% among 5,600. AID 651616;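 also: 0% = vehicle wells and 100% = reference inhibitor wells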
GDH-TPI counter-2: GDH-TPI inhibition counter-screen for FBA inhibitors; hit rate 81% among 5,600; shares compounds with Mtb FBA inh; inhibition, % at 1 µM; GDH-TPI coupled enzyme counterscreen, fluorescence; in the data active = inhibition above about 10%
An asterisk follows results filed as active; ? = inconclusive; · = no result shown; + = active, no number. Rule as the data show it, unless noted: active = inhibition above about 27%; inactive = the rest.

SMILES | Mtb UGM inh | Mtb betalactam | RecA intein inh | Rv3671c protease | GDH-TPI counter-1 | Mtb FBA inh | Mtb FBA confirm | GDH-TPI counter-2
Cc1cccc(C2Nc3ccccc3C(=O)N2c2ccc(F)cc2)n1 (configuration not stated) | 1.1 | -8.7 | -2.8 | 8.3 | 9.7 | 48.9* | 4.4 | -3.0
CCN(Cc1ccccc1)S(=O)(=O)c1cc2[nH]c(=O)c(=O)[nH]c2cc1C | -1.3 | ? | 0.6 | -5.1 | 19.8 | 28.4* | 155.4* | 110.5*
Cc1ccc(S(=O)(=O)NCc2ccccc2)cc1C(=O)NC(C)c1ccc(S(N)(=O)=O)cc1 (configuration not stated) | · | · | · | · | 1.7 | 0.0 | · | ·
CCCN(CCC)CCNC(=O)c1cc2c(=O)n(C)c3ccccc3c2n1C | 1.1 | -2.6 | 0.4 | 1.6 | 5.9 | 30.5* | 9.6 | 6.8
O=S(=O)(c1ccccc1)N(Cc1ccccn1)Cc1ccccn1 | 1.8 | -6.9 | -2.0 | -5.3 | 0.7 | -1.3 | · | ·
COc1ccc2c(C)c(C(=O)N3CC[C@@H](N4CCC(O)CC4)[C@H](O)C3)oc2c1 | -0.6 | -8.0 | -0.3 | 3.7 | -0.4 | 45.5* | 105.4* | 81.5*
O=C1Cc2ccccc2C(=O)N1c1ccccc1 | -2.1 | -1.1 | 0.8 | 2.5 | -5.0 | -3.9 | · | ·
OC(CN1CCCCC1)Cn1c2ccccc2c2ccccc21 (configuration not stated) | 0.7 | 2.9 | -0.4 | -16.5 | 0.0 | 3.3 | · | ·
O=C(C1CC(=O)N(c2ccc(Cl)cc2)C1)N1CCOCC1 (configuration not stated) | 0.9 | -5.4 | -1.7 | -1.1 | -1.1 | 0.5 | · | ·
Cc1ccc(-n2c(N)c(C(=O)Nc3c(C)n(C)n(-c4ccccc4)c3=O)c3nc4ccccc4nc32)cc1 | 0.0 | 63.2 | -0.5 | 2.6 | 8.9 | 4.5 | · | ·
CCN(Cc1ccc(O)cc1)CC1CCCN(CCc2cccc(F)c2)C1 (configuration not stated) | -0.1 | -5.5 | -1.0 | 6.8 | 1.5 | -0.3 | · | ·
COCCn1c(Cc2ccccc2)nnc1SCC(=O)NC1CC1 | -1.9 | 8.4 | -1.2 | -3.2 | -5.9 | 1.4 | · | ·
O=C(CCc1ccccc1)NNC(=O)c1cc(Cl)ccc1O | 1.8 | 3.5 | 7.8 | -0.6 | 9.4 | 35.4* | -0.2 | -3.2
C[C@H](O)[C@@H]1CN2CCc3c([nH]c4ccccc34)[C@@H]2C[C@@H]1N(C)C(=O)Nc1cc(Cl)cc(Cl)c1 | · | · | · | · | 10.3 | 1.4 | · | ·
COc1cccc(/C=C/C(=O)OCC(=O)NC2CC2)c1 | -0.6 | 1.4 | · | -12.6 | -1.1 | 27.8* | -0.8 | -3.2
Cc1cc(=O)oc2cc(OCC(=O)NC3(C#N)CCCCC3)c(Cl)cc12 | · | · | · | · | 14.8 | 22.1 | · | ·
CC1CCN(C(=O)COC(=O)c2ccccc2NC(=O)c2ccco2)CC1 | 0.1 | -13.4 | 3.2 | 6.7 | 6.1 | 1.5 | · | ·
O=c1oc(C2(O)CCCCC2)cc2ccc(/C=C/c3ccc(F)cc3)cc12 | -3.2 | 12.7 | · | 3.0 | 8.3 | 31.6* | 34.4* | 24.0*
COc1ccc2c(c1)c1ncn(CCN3CCCC3)c(=O)c1n2C | 1.1 | 1.9 | 0.2 | 6.0 | -5.7 | 89.2* | 89.5* | 74.2*
COC(=O)CN(C)C(=O)c1ccc2nc(Cc3cccc(Cl)c3)oc2c1 | 3.2 | 2.6 | -1.0 | 11.3 | -0.7 | 0.4 | · | ·
Cc1cccn2c(=O)c(C=Nc3ccc(Cl)cc3)c(NCCO)nc12 | -2.0 | -1.9 | -6.7 | 3.7 | 6.8 | 30.8* | 65.5* | 44.8*
Cc1cccc2c1-c1sc(C(=O)N3CCc4ccccc4C3)cc1CO2 | -0.3 | 4.5 | 1.3 | -39.4 | -1.4 | 41.1* | 59.1* | 40.9*
COc1ccc2c(c1)c(C)cc[n+]2Cc1ccccc1 | 2.9 | -4.3 | 1.0 | · | 5.9 | 40.9* | 59.3* | 57.1*
c1ccc(OCCNc2ccn3nc(-c4ccc(OCCN5CCOCC5)cc4)cc3n2)cc1 | · | · | · | · | 12.5 | 12.3 | · | ·
CCOCCCNC(=S)NCCNc1nc2c(C)cccc2cc1C#N | -3.1 | -0.2 | -12.4 | 0.2 | 12.8 | 57.5* | 33.3* | 28.5*
O=c1ccc2ccc(O[C@@H]3O[C@H](CO)[C@@H](O)[C@H](O)[C@H]3O)c(O)c2o1 | 1.9 | -1.6 | · | -3.2 | 26.1 | 6.3 | · | ·
Cc1ccccc1-c1nc(C#N)c(N2CCCCC2)o1 | -2.5 | -5.1 | 8.8 | 6.6 | -4.7 | 70.4* | 7.8 | 2.0
COC(=O)c1cc2c(=O)c3ccccc3oc2nc1/C=C/N(C)C | -5.3 | 8.6 | -6.7 | · | 2.5 | 32.0* | 97.7* | 64.3*
